Hit rate of the full screen: of about 290,000 compounds, about 3,000 (1%) were called active. Cut-off read from the data, not from the text of the source: active = inhibition mostly above about 36% (no sharp cut-off); inactive = mostly below about 34%. What follows is part of a selection rich in actives, with near analogues and random picks from the rest.
Test: NOD1 signaling inhibitors, primary screen, cell-based, luminescence, uHTS (AID 1578);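 note: HEK-293T reporter cells stimulated with the NOD1 agonist gamma-tri-DAP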
Details: NOD1-driven NF-kB luciferase reporter cells, at 4 µM, active compounds read high

inhibition, inactive:
CC(=O)c1c(O)c2ccccc2n(C(C)C)c1=O 12%
O=c1c2sc3nc(N4CCOCC4)c4c(c3c2ncn1CCc1ccccc1)CCCC4 45.8%
CCOCCCNC(=S)Nc1ccc2nc(N3CCOCC3)cc(C)c2c1 -4%
COc1ccccc1OCCCCN1CCC(C)CC1 -6.9%
CCCCOc1ccc(-c2[nH]ncc2C=O)cc1 -46%
O=C(Cc1cccs1)Nc1nc2ccccc2s1 -32.2%
O=C(CCCNS(=O)(=O)c1cccc2nsnc12)NCc1ccc(Cl)cc1 -12%
CC(=O)C(C)Sc1nnc(-c2ccccc2F)n1C1CC1 (stereo not given) -26.2%
COc1cccc2c1OCC(C(=O)O)C2 (stereo not given) -26.7%
CCSc1nnc(NC(=O)c2cccnc2)s1 -21.5%
COc1cc(S(=O)(=O)NCc2ccc3c(c2)OCO3)ccc1Cl -0.2%
N#C/C(=C(/O)COC(=O)c1cccnc1Cl)c1nc2ccccc2[nH]1 -23.4%
O=C(NCCSc1ccc(Br)cc1)c1ccc2nc[nH]c2c1 -38.2%
COc1cc(OC)c(OC)cc1/C=C1/Cc2ccccc2C1=O -5%
O=C(Nc1cccc([N+](=O)[O-])c1)Nc1cccc([N+](=O)[O-])c1 -8.2%
NS(=O)(=O)c1ccc(CCNC(=O)c2cc(-c3cc(Cl)ccc3O)n[nH]2)cc1 -5.8%
O=Nc1ccc(O)c2ncccc12 19.6%
O=C(O)/C=C/c1ccccc1[N+](=O)[O-] 2.2%
CC(=O)c1ccc(NCC2COc3ccccc3O2)c([N+](=O)[O-])c1 (stereo not given) -11.7%
Cc1ccc(C(=O)NS(=O)(=O)c2ccccc2)cc1 -46.6%
Cc1cc(-n2cnc(-c3cn[nH]c3C)n2)no1 -8.9%
O=C(Nc1cccc(S(=O)(=O)Nc2ccccc2F)c1)c1ccc2ccccc2n1 33.7%
Cc1cccc(N(Cc2ccccc2)C(=O)c2ccc(S(C)(=O)=O)cc2)c1 5.8%
Cc1c(O)ccc2c(=O)c(Oc3ccccc3)coc12 -2.7%
O=C(NC1CCCc2c1cnn2-c1ccccc1F)c1ccccn1 (stereo not given) 20.6%
Cc1ccc(-c2nc3ccccc3n3nnnc23)cc1 -53.8%
O=C1C=C(Nc2ccccc2)c2ccccc2C1=O -24.6%
CCCCN(CC)S(=O)(=O)c1c(C)[nH]c(=O)[nH]c1=O -34.4%
CC1=NN(Cc2ccccc2)C(=O)C1C(c1ccncc1)C(C#N)C#N (stereo not given) 5.2%
COc1cc(C)c(C)cc1S(=O)(=O)n1c(C)nc2ccccc21 -11.1%
COc1cccc(/C=N/Nc2ncnc(N)c2[N+](=O)[O-])c1OC 53.3%
COc1cc2c(cc1OC)C(c1ccc(-c3ccc(Cl)cc3Cl)o1)=NCC2 58.8%
Cc1cc(=O)oc2c(C)c(OCC(=O)N3CCC(C(=O)O)CC3)ccc12 -25.2%
COCCn1c(C)cc(C2=NNC(=Nc3ccc(OC)cc3)SC2)c1C -3.2%
CCCCn1c(NC(=O)CC)c(C#N)c2nc3ccccc3nc21 -7.1%
Cc1ccc(OCCCn2cc(C#N)c3ccccc32)cc1 26.6%
COc1ccc(CC(=O)N2CCN(c3cccc(C)c3C)CC2)cc1 -24.5%
Cc1cccc(NC(=S)NCCC(c2ccccc2)c2ccccc2)c1 7.2%
CCOc1ccc(-c2nc(CSCC(=O)N3CCN(C(=O)c4ccco4)CC3)c(C)o2)cc1 -28.8%
Cc1ccc(-n2c(-c3ccncc3)n[nH]c2=S)cc1C -5.7%
O=C1CSc2ccc(C(=O)N3CCN(c4ccccn4)CC3)cc2N1 0.1%
CCOC(=O)C1CCN(C(=O)COC(=O)COc2ccc(Cl)cc2)CC1 -16%
CN=C1SC(CC(=O)Nc2ccc(F)cc2F)C(=O)N1/N=C/c1ccc(OC(F)F)c(OC)c1 (stereo not given) -35.2%
Oc1ccccc1C1Nc2cccc3cccc(c23)N1 7.9%
CC1=NN(c2cccc(C(=O)O)c2)C(=O)/C1=C\C=C\c1ccco1 -11.6%
N#Cc1ccc(Oc2ccc(-c3nc4ccccc4nc3-c3ccccc3)cc2)cc1C#N 3.3%
CN(C)C(=O)c1cc(F)ccc1Sc1cc(Cl)ccc1Cl -6.9%
CCNC(=O)NC(=O)C(C)OC(=O)c1oc2ccc(OC)cc2c1C (stereo not given) 25.1%
C/C(=N\NC(=O)C1CC1(c1ccccc1)c1ccccc1)c1cccc([N+](=O)[O-])c1 (stereo not given) -12.5%
Cc1ccc(S(=O)(=O)N2CCCCC2)cc1NC(=O)CSc1ncnc2ccccc12 58.7%
COc1ccc(NC(=O)CN(C)C(=O)c2ccc3c(c2)S(=O)(=O)N=C2CCCCCN23)cc1 -22%
O=C(Cc1ccc(Cl)cc1Cl)Nc1cccc(S(=O)(=O)Nc2ccccc2F)c1 -7.5%
Cc1ccc(CN2CCN(Cc3cccn3-c3ccc(Cl)cn3)CC2CCO)o1 (stereo not given) -17.4%
COc1ccc(OC)c(NC(=S)NC(=O)c2ccc(Br)o2)c1 -27.7%
CCN(C(=O)Cn1c(=O)oc2ccccc21)c1cccc(C)c1 2.1%
O=C(COc1ccccc1)OC(C(=O)c1ccccc1)c1ccccc1 (stereo not given) -26.7%
Cc1ccc(NC(=O)c2ccc(OC(=O)C(C)Oc3ccc(Cl)cc3C)cc2)cc1 (stereo not given) -12.4%
O=C(c1nc2ccc(Cl)cn2c1CN1CCC[C@H]1CO)N1CCCCCCC1 -22%
CCN(CC)S(=O)(=O)c1ccc2oc(C(=O)NCCCN3CCOCC3)c(C)c2c1 -9.1%
O=[N+]([O-])c1cc2c(cc1/C=N/Nc1nc(Nc3ccccc3)nc(N3CCCCC3)n1)OCO2 -23%
COc1ccc(CN2C(=O)C(C)N(C(=O)c3c(F)cccc3F)c3ccccc32)cc1 (stereo not given) 6.5%
O=C(CN1CC[n+]2c(-c3cccs3)csc21)c1ccc(Br)cc1 5%
COc1ccc(C(CC(=O)O)NC(=O)C2CCCCC2)cc1 (stereo not given) 19.1%
Cc1sc2ncnc(N3CCC(C(=O)NNC(=O)c4ccccc4Cl)CC3)c2c1C 5.2%
Cc1ccc2sc(N(CCCN(C)C)C(=O)CCS(=O)(=O)c3ccccc3)nc2c1C -27%
O=S(=O)(Nc1ccc(N2CCOCC2)cc1)c1cccs1 -20.1%
CCOC(=O)c1ccccc1NC(=O)c1cc2ccccc2o1 -31.6%
CC(C)(C)c1ccc(C(=O)Nc2ccc(NC(=O)C(=O)O)cc2)o1 -19%
CC(=O)N1N=C(c2ccc(Cl)cc2)CC1c1ccc([N+](=O)[O-])cc1 (stereo not given) -12.3%
C/C(=N\NC(=O)COc1ccc(C(C)(C)C)cc1)c1ccc(-n2ccnc2)cc1 -48%
CCOc1cc(C(=O)NN2CCOCC2)cc(OCC)c1OCC -21.5%
Cc1ccc2[nH]c3c(c2c1)CCCC3NCCO (stereo not given) -12.6%
O=C(CC(CC(=O)c1ccccc1)c1ccccc1)c1ccccc1 -4.1%
O=C1/C(=C\c2ccc(O)cc2)SC(=S)N1Cc1ccccc1 -9.6%
CCn1c(=O)n(CC)c2cc(N3CCCC3)c(NC(=O)c3c(F)cccc3F)cc21 -5.8%
COCCn1nnnc1C(c1ccccn1)N1CCN(c2cc(Cl)ccc2C)CC1 (stereo not given) -10.8%

inhibition, active:
COc1ccccc1CNC(=O)c1ccoc1C 47.6%
CCOc1ccc(/C(O)=C2/C(=O)C(=O)N(c3ncccn3)C2c2ccccc2)cc1 (stereo not given) 91.5%
CC(=O)c1cccc(OCC(O)CNCC2COc3ccccc3O2)c1 (stereo not given) 37.9%
Cc1c(NC(N)=O)c(=O)n(-c2ccccc2)n1C 54.9%
COC(=O)c1cn(NC(=O)c2cc([N+](=O)[O-])ccc2F)c(=O)c2ccccc12 78%
O=C(O)c1ccc(N/N=C/c2c(F)cccc2Cl)cc1 26.1%
CCOC(=O)c1cnn(-c2ccccc2)c1-n1cccc1C(=O)C(=O)N(CC)CC 42.8%
CC1(O)CC(c2ccc(Cl)cc2)=NN1C(=O)c1ccc([N+](=O)[O-])cc1 (stereo not given) 92.3%
COc1ccc2c(c1)sc1nc(-c3ccccc3)cn12 34.4%
N#CCSc1n[nH]c2nc3c(c(=O)n12)C1(CCCCC1)Cc1ccccc1-3 48%
CCOC(=O)C1CCCN(C(=O)CCCn2nnnc2CN2CCOCC2)C1 (stereo not given) 45%
CCCC(=O)OC/C(O)=C(\C#N)c1nc2ccccc2[nH]1 105%
CCCC(=O)C1=C(O)C(C(=O)OC)C(C)(C)CC1=Nc1cccc2ccccc12 (stereo not given) 53.5%
COC1=C(OC)C(=O)C(CCCCCCCCCCO)=C(C)C1=O 87.7%
